This is part of a sample that, as a whole, favours compounds with a hit. Of some 83,000 tested, about 20% had one in any assay.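 Step 1: grow cells in 96-well plates. Step 2: add test compound at a single concentration. Step 3: incubate 48 h. Step 4: record percent growth.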 Activity calls are given as the source filed them. How the source made its calls: active means growth percent below 10; inactive means the rest.
Assays:
Assay in all cases: NCI-60 one-dose screen, 48 h (100 = growth as untreated, 0 = no growth, -100 = all killed)
T-47D breast = details: 10 µM
BT-549 breast = details: 10 µM unless noted
MDA-MB-435 melanoma = details: 10 µM unless noted
MCF7 breast = details: 10 µM unless noted
HCT-116 colon = details: 10 µM unless noted
HCC-2998 colon = details: 10 µM unless noted
KM12 colon = details: 10 µM unless noted
SW-620 colon = details: 10 µM unless noted

Measured: growth

O=C(N/N=C(\CS(=O)(=O)c1ccccc1)c1cc2cc(Br)ccc2oc1=O)c1ccccc1
inactive: T-47D breast 94.1% | BT-549 breast 102% | MDA-MB-435 melanoma 100% | MCF7 breast 98.2% | HCT-116 colon 104% | HCC-2998 colon 103% | KM12 colon 105%

NC(=O)c1nc2c([nH]c1=O)CCCC2
inactive: T-47D breast 92.7% | BT-549 breast 115% | MDA-MB-435 melanoma 113% | MCF7 breast 98.7% | HCT-116 colon 109% | KM12 colon 98.8%

COc1cc(CNCCCN2C(=O)c3ccc4c5c(ccc(c35)C2=O)C(=O)N(CCCNCc2cc(OC)c(OC)c(OC)c2)C4=O)cc(OC)c1OC
active: T-47D breast -56.9% | MDA-MB-435 melanoma -71.5% | MCF7 breast -58.1% | HCT-116 colon -61.8% | HCC-2998 colon -92.4% | KM12 colon -86.9%

Cc1nc(NN)c([N+](=O)[O-])c(NN)n1
inactive: T-47D breast 103% | BT-549 breast 107% | MDA-MB-435 melanoma 104% | MCF7 breast 98.7% | HCT-116 colon 99.2% | KM12 colon 104%

O=C(CC(O)c1ccccc1)Nc1ccccn1 (stereo not given)
inactive: T-47D breast 94.1% | MDA-MB-435 melanoma 97.9% | SW-620 colon 109% | MCF7 breast 103% | HCT-116 colon 97.6% | HCC-2998 colon 102% | KM12 colon 103%

CC(=O)OC[C@H](O)[C@@]1(O)CC[C@H]2[C@@H]3CCC4=CC(=O)CC[C@]4(C)[C@H]3[C@@H](O)C[C@@]21C
inactive: T-47D breast 113% | MDA-MB-435 melanoma 119% | SW-620 colon 102% | MCF7 breast 112% | HCT-116 colon 98.4% | HCC-2998 colon 103% | KM12 colon 105%

O=C1c2ccccc2-c2cn(Cc3ccccc3)c3cccc(c23)C1c1cccnc1 (stereo not given)
inactive: T-47D breast 43% | SW-620 colon 30.8% | MCF7 breast 12.4% | HCT-116 colon 27.9% | HCC-2998 colon 56.4% | KM12 colon 30.5%
active: MDA-MB-435 melanoma 6.45%

COc1ccc(Nc2[nH]n(C3=Nc4ccccc4Sc4ccccc43)c(=O)c2C#N)cc1
inactive: T-47D breast 17.9% | BT-549 breast 52.8% | MCF7 breast 30.7% | HCT-116 colon 30.6% | HCC-2998 colon 40.8% | KM12 colon 43.8%

COc1c(O)c2c3c(c1OC)-c1ccccc1CC3N(S(=O)(=O)c1ccc(C)cc1)CC2 (stereo not given)
inactive: T-47D breast 62% | SW-620 colon 30% | MCF7 breast 20.2% | HCT-116 colon 38.6% | HCC-2998 colon 89.6% | KM12 colon 27.8%
active: MDA-MB-435 melanoma -0.0173%

NC1=NC(c2ccccc2OS(=O)(=O)c2ccc(Br)cc2)n2c(nc3ccccc32)N1 (stereo not given)
inactive: T-47D breast 81.2% | MDA-MB-435 melanoma 73.1% | SW-620 colon 96% | MCF7 breast 77.3% | KM12 colon 100%

N#CC1=C(N)Oc2cc(N)ccc2C1c1ccc(F)cc1 (stereo not given)
inactive: T-47D breast 96.6% | BT-549 breast 69.2% | MCF7 breast 64.1% | HCT-116 colon 78.4% | KM12 colon 49.7%
active: MDA-MB-435 melanoma -21.9%

Nc1cc2[nH]c(=O)c3ccccc3c2cc1Br
inactive: T-47D breast 20.6% | MDA-MB-435 melanoma 95.3% | SW-620 colon 82.9% | MCF7 breast 24.5% | HCT-116 colon 77% | HCC-2998 colon 69.5% | KM12 colon 78.9%

NS(=O)(=O)c1cc(Br)c2c(c1)S(=O)(=O)NCN2
inactive: T-47D breast 102% | BT-549 breast 108% | MDA-MB-435 melanoma 105% | MCF7 breast 97.4% | HCT-116 colon 108% | KM12 colon 96.9%

C(=C\c1ccccc1)/CN1CCN(C(c2ccccc2)c2ccccc2)CC1
inactive: T-47D breast 79.7% | BT-549 breast 92.2% | SW-620 colon 90.3% | MCF7 breast 92.4% | HCT-116 colon 95.8% | HCC-2998 colon 100% | KM12 colon 104%

COc1ccc(OC2=C(C#N)C(=N)N3c4ccccc4Sc4ccccc4C3N2)cc1 (stereo not given)
inactive: T-47D breast 87% | BT-549 breast 96.9% | MCF7 breast 95.6% | HCT-116 colon 103% | HCC-2998 colon 95.2% | KM12 colon 97.7%

CCN(c1ccc(C(=O)N2CCN(c3ccccc3)CC2)cc1)S(C)(=O)=O
inactive: T-47D breast 93.2% | BT-549 breast 108% | MDA-MB-435 melanoma 106% | MCF7 breast 95.9% | HCT-116 colon 101% | HCC-2998 colon 102% | KM12 colon 101%

O=C1N/C(=C\c2ccccc2)c2ncccc21
inactive: T-47D breast 79.5% | MDA-MB-435 melanoma 109% | SW-620 colon 113% | MCF7 breast 80% | HCT-116 colon 101% | HCC-2998 colon 109% | KM12 colon 97.2%

COc1cccc(C2CC(=O)Nc3cc4c(cc32)CCC4)c1OC (stereo not given)
inactive: T-47D breast 57.1% | BT-549 breast 62.3% | MCF7 breast 29.3% | HCT-116 colon 57.7% | KM12 colon 28.5%
active: MDA-MB-435 melanoma -56.5%

CC(C)NCC(O)COc1ccc(CCOCC2CC2)cc1 (stereo not given)
inactive: T-47D breast 103% | BT-549 breast 116% | MDA-MB-435 melanoma 103% | MCF7 breast 107% | HCT-116 colon 106% | KM12 colon 113%

CCC12CCC3c4ccc(O)cc4CCC3C1CC(O)C2O (stereo not given)
active: MDA-MB-435 melanoma -2.42%
inactive: T-47D breast 93.9% | SW-620 colon 43% | MCF7 breast 75.5% | HCT-116 colon 64.6% | HCC-2998 colon 75.9% | KM12 colon 53.5%

O=C1/C(=C/c2ccccc2F)CNC/C1=C\c1ccccc1F
active: T-47D breast 9.26% | MDA-MB-435 melanoma -56.7% | SW-620 colon -49.8% | MCF7 breast -47% | HCT-116 colon -81.8% | HCC-2998 colon -89.2% | KM12 colon -80.1%

C=C1CC[C@@H]2[C@@](C)(CCC[C@]2(C)C(=O)O)[C@@H]1CC[C@H](CO)CCO
inactive: T-47D breast 90.5% | MDA-MB-435 melanoma 109% | SW-620 colon 114% | MCF7 breast 101% | HCT-116 colon 107% | HCC-2998 colon 108% | KM12 colon 102%

Cc1ccc(S(=O)(=O)N2CCc3ccc(O)c4c3C2CCc2ccccc2-4)cc1 (stereo not given)
inactive: T-47D breast 94% | MDA-MB-435 melanoma 97.7% | SW-620 colon 102% | MCF7 breast 103% | HCT-116 colon 108% | HCC-2998 colon 104% | KM12 colon 95.2%

COc1cc(/C=C/C(=O)C(=Cc2ccc(F)c(F)c2)C(=O)/C=C/c2ccc(O)c(OC)c2)ccc1O
inactive: T-47D breast 44.1% | MCF7 breast 35.8%
active: MDA-MB-435 melanoma 0.136% | SW-620 colon -44.7% | HCT-116 colon -76.5% | HCC-2998 colon -71.9% | KM12 colon 1.53%

COc1cc2cc(Oc3ccc(NC(=O)Nc4ccc(Cl)c(C(F)(F)F)c4)cc3)c(C)nc2cc1OCCN1CCCCC1
inactive: BT-549 breast 71.7%
active: MDA-MB-435 melanoma -95.9% | SW-620 colon -89.4% | MCF7 breast -85.9% | HCT-116 colon -46.3% | HCC-2998 colon -38.6% | KM12 colon -79.6%

O=c1c2c(=NCCN3CCCC3)cc3c(=O)n(CCCN4CCOCC4)c(=O)c4ccc(c(O)n1CCCN1CCOCC1)c2c4-3
active: BT-549 breast -34.9% | MDA-MB-435 melanoma -87.9% | SW-620 colon -15.5% | MCF7 breast -17.7% | HCT-116 colon 0.411% | HCC-2998 colon -45.8% | KM12 colon -20.9%

COc1cc(/C=N/NC(=O)c2cnn3c2NC(c2ccccc2)C3)cc(OC)c1OC (stereo not given)
inactive: BT-549 breast 60.2% | SW-620 colon 32.8% | MCF7 breast 34.9% | HCT-116 colon 35% | HCC-2998 colon 91.2% | KM12 colon 30.6%
active: MDA-MB-435 melanoma -15.9%

Cc1ccc(NS(=O)(=O)c2ccc(-c3cnc(C4CC4)o3)cc2)cc1
inactive: BT-549 breast 40.4% | SW-620 colon 12.4% | MCF7 breast 15.6% | HCT-116 colon 11.8% | HCC-2998 colon 69.2% | KM12 colon 20.5%
active: MDA-MB-435 melanoma -3.14%

Cc1nc2ccc(Cl)cc2n1C
inactive: BT-549 breast 103% | MDA-MB-435 melanoma 109% | SW-620 colon 108% | MCF7 breast 102% | HCT-116 colon 109% | HCC-2998 colon 111% | KM12 colon 104%

O=S(=O)(Nc1ccccc1Cl)c1ccc(-c2cnc(C3CC3)o2)cc1
inactive: BT-549 breast 49.5% | SW-620 colon 26.2% | MCF7 breast 15.7% | HCT-116 colon 22.3% | HCC-2998 colon 39.9% | KM12 colon 20.5%
active: MDA-MB-435 melanoma -35.2%

Cc1c(C(=O)Nc2nc(-c3ccccc3)cs2)nnn1-c1cccc2ccccc12
inactive: BT-549 breast 56.7% [50 µM] | MDA-MB-435 melanoma 47.2% [50 µM] | SW-620 colon 71.6% [50 µM] | MCF7 breast 38.7% [50 µM] | HCT-116 colon 30% [50 µM] | HCC-2998 colon 87.7% [50 µM] | KM12 colon 65% [50 µM]

COc1cc2cc(Oc3ccc(NC(=O)Nc4cccc(C(F)(F)F)c4)cc3)c(C)nc2cc1OCCN1CCCCC1
inactive: BT-549 breast 79.5%
active: MDA-MB-435 melanoma -92.8% | SW-620 colon -82% | MCF7 breast -80.4% | HCT-116 colon -23.1% | HCC-2998 colon -50% | KM12 colon -92.2%

O=C(N/N=C/c1ccc2c(c1)OCO2)c1cnn2c1NC(c1ccccc1)C2 (stereo not given)
inactive: BT-549 breast 60.6% | SW-620 colon 43.6% | MCF7 breast 33% | HCT-116 colon 25.1% | HCC-2998 colon 45.3% | KM12 colon 21.3%
active: MDA-MB-435 melanoma 3.07%

Reference: PubChem BioAssay (NCI)
